“And” between values parts separate entries of the source, which are not always exact repeats. Equal entries are not always repeated. Compounds without any hit were thinned out: in the full panel of roughly 83,000, 20% have a hit.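 Plates (96-well) were seeded with cells, treated with compound at one concentration, and incubated for 48 hours before percent growth was determined.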 The source made the active and inactive calls. How the source made its calls: active means growth percent below 10; inactive means the rest.
System: MDA-MB-468 breast
Test: NCI-60 one-dose screen, 48 h (100 = growth as untreated, 0 = no growth, -100 = all killed)
Settings: 10 µM unless noted

SMILES	growth
C=C1CCC[C@]2(C)CCC[C@H](C)[C@@H](OC(C)=O)[C@@H]3OC(=O)C(=C)[C@@H]3C[C@H]1O2	31.8% (inactive)
Cc1cc(Nc2nc(N3CCNCC3)nc3ccccc23)n[nH]1	76.6% (inactive)
O=C(Nc1ccccc1)Oc1c(Cl)c(Cl)c(Cl)c(Cl)c1Cl	116% (inactive) and 98.8% (inactive)
Nc1nc(Cl)nc2c1ncn2C1O[C@H](CO)[C@@H](O)[C@@H]1F (stereo not given in full)	5.22% (active)
Clc1ccc2c(c1)N(CCCN1CCCC1)c1ccccc1S2	16.4% (inactive)
